Measurements from ChEMBL document CHEMBL3433997, “St. Jude Leishmania screening dataset” (2016).

Tests used:
Assay type in all cases: functional
[1] = target: Solute carrier family 2, facilitated glucose transporter member 1 (Homo sapiens) (UniProt P11166); test: ST_JUDE_LEISH: Cytotoxicity at 2uM final concentration against transgenic Leishmania Mexicana promastigotes LmGLUT1 that are glucose transport deficient and complemented with the human glucose transporter GLUT1. Activity is measured by DNA content using SYBR green in vitro
Chain of Solute carrier family 2, facilitated glucose transporter member 1 (Homo sapiens) (P11166 whole entry): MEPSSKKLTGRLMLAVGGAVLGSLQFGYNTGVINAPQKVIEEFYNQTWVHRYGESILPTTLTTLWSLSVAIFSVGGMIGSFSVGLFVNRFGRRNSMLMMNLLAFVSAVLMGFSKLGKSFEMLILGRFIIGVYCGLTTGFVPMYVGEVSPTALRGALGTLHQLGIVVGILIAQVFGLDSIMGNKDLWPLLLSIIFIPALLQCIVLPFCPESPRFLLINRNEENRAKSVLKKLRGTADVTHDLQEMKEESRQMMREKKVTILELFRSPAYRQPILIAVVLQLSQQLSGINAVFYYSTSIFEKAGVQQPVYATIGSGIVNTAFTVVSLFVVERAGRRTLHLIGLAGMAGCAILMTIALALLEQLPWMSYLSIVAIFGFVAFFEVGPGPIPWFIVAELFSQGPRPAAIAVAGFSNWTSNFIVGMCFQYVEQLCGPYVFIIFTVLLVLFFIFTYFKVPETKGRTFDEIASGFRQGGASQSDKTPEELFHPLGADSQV

[2] = target: Hexose transporter 1 (Plasmodium falciparum) (UniProt O97467); test: ST_JUDE_LEISH: Cytotoxicity at 2uM final concentration against transgenic Leishmania Mexicana promastigotes LmPfHT that are glucose transport deficient and complemented with the Plasmodium falciparum hexose transporter. Activity is measured by DNA content using SYBR green in vitro
[3] = target: Glucose transporter (Leishmania mexicana) (UniProt O61059); test: ST_JUDE_LEISH: Cytotoxicity at 2uM final concentration against transgenic Leishmania Mexicana promastigotes LmGT2 that are glucose transport deficient and complemented with the L. Mexicana glucose transporter 2. Activity is measured by DNA content using SYBR green in vitro

In the case of `C=CCn1c(Sc2ccc(C#N)c([N+](=O)[O-])c2)nnc1-c1cc(OC)cc(OC)c1`, the inhibition [1] is reported as 12.5%, the inhibition [2] is reported as 13.4% and the inhibition [3] is reported as 10.9%.
`C=CCNS(=O)(=O)c1ccc(NC(=O)C(C)Oc2ccc([N+](=O)[O-])cc2)cc1` (configuration not stated) showed an inhibition [1] of 1.52%, an inhibition [2] of 1.56% and an inhibition [3] of -0.8%.
`COc1ccc2c(=O)c3ccc(OC)cc3[nH]c2c1` was tested, and the inhibition [1] was 1.08%, the inhibition [2] was -2.12% and the inhibition [3] was -0.67%.
Compound `COC(=O)c1ccc(NC(=O)Nc2cccc(CCNCc3ccccc3)c2)cc1` has an inhibition [1] of -0.06%, an inhibition [2] of -0.8% and an inhibition [3] of -1.41%.
With `CCOC(=O)c1cccc(NC(=O)Nc2cc(C)nc3ccccc23)c1` the inhibition [1] was 9.1%, the inhibition [2] was 6.21% and the inhibition [3] was 5.11%.
`CO/C(=C\C=C\c1cc2cc(Cl)c(Cl)cc2[nH]1)C(=O)NC1CCN(CCNc2ccccc2)CC1` showed an inhibition [1] of -1.91%, an inhibition [2] of -1.2% and an inhibition [3] of 0.08%.
`Cc1cc(N2CCCC2)nc(Nc2ccc(NC(=O)c3ccco3)cc2)n1` was tested, and the inhibition [1] was 0.47%, the inhibition [2] was 3.07% and the inhibition [3] was -0.1%.
`CCc1cn2c3c(cc(C(=O)N[C@@H](Cc4cccc(F)c4)[C@H](O)CNC4CCOCC4)cc13)N(C)S(=O)(=O)CC2` showed an inhibition [1] of -0.16%, an inhibition [2] of 0.52% and an inhibition [3] of 1.47%.
With `OCCN1CCN(Cc2cccc(-c3cccc(-c4nc5cc(F)ccc5[nH]4)c3)c2)CC1` the inhibition [1] was 0.05%, the inhibition [2] was 1.75% and the inhibition [3] was -0.17%.
For `Cn1nccc1C(=O)NCCNCc1cccc(-c2ccc(-c3nc4ccccc4[nH]3)s2)c1`, the inhibition [1] was -0.55%, the inhibition [2] was -0.8% and the inhibition [3] was -1.72%.
With `CC(C)(C)c1ccc(C(=O)Nc2cccc(Nc3c(C(=O)NCc4cccc(C(F)(F)F)c4)cnc4c(O)cccc34)c2)cc1` the inhibition [1] was 10.1%, the inhibition [2] was 8.9% and the inhibition [3] was 9.37%.
In the case of `Cc1ccc(C)c(Sc2ccc(NC(=O)CN3CCN(C(=O)c4ccco4)CC3)cc2)c1`, the inhibition [1] is reported as 0.6%, the inhibition [2] is reported as 0.52% and the inhibition [3] is reported as 0.17%.
For `CCN(CCCN1CCCCC1)c1cc(C)nc(Nc2ccc(C)cc2C(F)(F)F)n1`, the inhibition [1] was -1.87%, the inhibition [2] was 0.39% and the inhibition [3] was -1.54%.
For `CCN(CC)Cc1cc(Nc2ccnc3cc(Cl)ccc23)ccc1O`, the inhibition [1] was -1.88%, the inhibition [2] was 2.29% and the inhibition [3] was 4.65%.
With `COc1ccc(Cl)cc1NC(=O)C(C)N1CCN(S(=O)(=O)c2ccccc2F)CC1` (configuration not stated) the inhibition [1] was 4.36%, the inhibition [2] was 3.53% and the inhibition [3] was 3.44%.
Compound `Cc1cccc(CN2CCCN(Cc3ccc(C(=O)Nc4ccc(C(C)(C)C)cc4)cc3)CC2)c1` has an inhibition [1] of 1.47%, an inhibition [2] of 1.6% and an inhibition [3] of -0.38%.
For `COc1ccc2nccc([C@@H](O)CN3CCC(NC(=O)C(=Cc4ccc(Cl)cc4Cl)c4ccc(-c5ccccc5)cc4)CC3)c2c1`, the inhibition [1] was 6.27%, the inhibition [2] was 4.58% and the inhibition [3] was 4.7%.
For `CN1CCN(Cc2ccc(-c3ccc4c(Nc5ccc(Cl)cc5F)ccnc4c3)o2)CC1`, the inhibition [1] was 11.9%, the inhibition [2] was 11.8% and the inhibition [3] was 11.1%.
In the case of `Cc1noc(-c2ccccc2)c1NC(=O)NC1CCN(CCCCCNC(=O)/C=C/c2ccc(Cl)c(Cl)c2)CC1`, the inhibition [1] is reported as 4.35%, the inhibition [2] is reported as 5.32% and the inhibition [3] is reported as 3.4%.
With `Cc1[nH]c(C)c(-c2ccc(-c3ccccc3Cl)nc2)c(=O)c1Br` the inhibition [1] was 0.1%, the inhibition [2] was 1.48% and the inhibition [3] was -0.05%.
Work on `O=C(C=Cc1cn(-c2ccccc2)nc1-c1ccccc1)N1CCN(c2ccncc2)CC1` yielded an inhibition [1] of 5.75%, an inhibition [2] of 5.64% and an inhibition [3] of 4.62%.
With `O=C(NCCCCN1CCC(c2ccc3c(c2OCC(O)c2ccc(Cl)cc2)CCCC3)CC1)c1ccc(-c2ccc(C(F)(F)F)cc2)cc1` (configuration not stated) the inhibition [1] was 0.65%, the inhibition [2] was 1.49% and the inhibition [3] was 0.85%.
With `CN(CCCNCc1cccc2ccccc12)CCCNCc1cccc2ccccc12` the inhibition [1] was 1.31%, the inhibition [2] was 0.53% and the inhibition [3] was 1.98%.
For `CCCC1N=C(N)N=C(N)N1c1cccc(C(F)(F)F)c1` (configuration not stated), the inhibition [1] was 0.83%, the inhibition [2] was 0.06% and the inhibition [3] was 0.06%.
`Cc1cc(C(=O)Nc2ccc3c(c2)CCN3C2CCN(Cc3cccc(F)c3F)C2)no1` (configuration not stated) showed an inhibition [1] of -0.4%, an inhibition [2] of -0.88% and an inhibition [3] of 0.24%.
`Cc1c(N)ccc2[nH]c(-c3ccc(N)cc3)nc12` showed an inhibition [1] of 3.21%, an inhibition [2] of 4.3% and an inhibition [3] of 2.89%.
`CCCCc1nc2nc(N)nc(N)c2cc1CCC` gave an inhibition [1] of 1.72%, an inhibition [2] of 6.46% and an inhibition [3] of 1.5%.
Compound `COc1ccc(Nc2ncc3c(-c4cccc(NC(=O)c5ccc(N)cc5)c4)c[nH]c3n2)cc1OC` has an inhibition [1] of 9.74%, an inhibition [2] of 8.84% and an inhibition [3] of 7.97%.
With `COc1ccc(-c2cccc(NC(=O)c3cccc(Cl)c3)c2)cc1CN(C)CCN(C)C` the inhibition [1] was 1.29%, the inhibition [2] was 0.75% and the inhibition [3] was -1.29%.
`COc1ccc(NS(=O)(=O)c2ccc(Oc3nc(C)nc4sc5c(c34)CCCC5)cc2)cc1` gave an inhibition [1] of 3.13%, an inhibition [2] of 3.7% and an inhibition [3] of 2.29%.
`CCOc1cc(Cl)c(C(C)NC(=O)c2cccc(OC)c2)cc1OCC` (configuration not stated) was tested, and the inhibition [1] was 7.84%, the inhibition [2] was 7.46% and the inhibition [3] was 4.84%.
`CC(C)(C)c1ccc(N2C(N)=NC(N)=NC2(C)C)cc1Cl` showed an inhibition [1] of 9.03%, an inhibition [2] of 7.39% and an inhibition [3] of 5.67%.
Work on `N#Cc1cncc(-c2nc3c(N4CCN(c5cnccn5)CC4)cccc3n2CCNCc2ccccc2)c1` yielded an inhibition [1] of 2.77%, an inhibition [2] of 1.47% and an inhibition [3] of -3.33%.
Work on `CC(=O)N1N=C(c2ccc(F)cc2)Sc2c1nc(-c1ccccc1)n2C(C)=O` yielded an inhibition [1] of 8.6%, an inhibition [2] of 7.94% and an inhibition [3] of 8.7%.
Compound `CC1(C)NC(N)=NC(=N)N1OCc1ccc2ccccc2c1CON1C(=N)N=C(N)NC1(C)C` has an inhibition [1] of 3.58%, an inhibition [2] of 2.14% and an inhibition [3] of 3.06%.
`Fc1ccc(C2N=C(SCCSC3=NC(c4ccc(F)cc4)C(c4ccc(F)cc4)N3)NC2c2ccc(F)cc2)cc1` (configuration not stated) gave an inhibition [1] of 1.34%, an inhibition [2] of 3.1% and an inhibition [3] of 3.33%.
With `COc1ccc2[nH]c(C(=O)Nc3cccc(-c4ccc(CN(C)C)cc4)c3)cc2c1` the inhibition [1] was 3.16%, the inhibition [2] was 1.78% and the inhibition [3] was -0.5%.
Work on `Cc1cccc2nc(-c3cccc(-c4ccc(NC(=O)C(C)CN5CCOCC5)cc4)c3)[nH]c12` (configuration not stated) yielded an inhibition [1] of 3.62%, an inhibition [2] of 2.93% and an inhibition [3] of 4.9%.
For `CCN(CC)CCNc1nc(C=Cc2ccc(Cl)cc2)nc2cc3ccccc3cc12`, the inhibition [1] was -0.78%, the inhibition [2] was -0.58% and the inhibition [3] was -1.66%.
Compound `O=S(=O)(Nc1cc2c(cc1O)CCN(C1CCC1)CC2)c1ccc(-c2ccc(F)cc2)cc1` has an inhibition [1] of 5.67%, an inhibition [2] of 8.27% and an inhibition [3] of 3.1%.
With `Cc1cc(-c2ccc(NC(=O)N3CCc4cc(Br)c(N5CCN(C)CC5)cc43)cc2)cc(C)n1` the inhibition [1] was 9.14%, the inhibition [2] was 8.41% and the inhibition [3] was 10.1%.
`CCOc1ccc(-c2nonc2NC(=O)c2cccc(Cl)c2)cc1OCC` was tested, and the inhibition [1] was 2.52%, the inhibition [2] was 3.66% and the inhibition [3] was -0.71%.
Work on `CCOc1ccc(NC(=O)c2cccc(CN3CCCN(Cc4cccc(O)c4)CC3)c2)cc1` yielded an inhibition [1] of -0.94%, an inhibition [2] of 0.07% and an inhibition [3] of 0.81%.
With `COc1cc(OC)cc(-c2nc3ccc(OCCN(C)C)c(C#N)c3[nH]2)c1` the inhibition [1] was 0.95%, the inhibition [2] was 4.09% and the inhibition [3] was 2.21%.
`COc1cc(NC(=O)/C=C/c2ccccc2Cl)cc(OCCN2CCC(O)(c3ccccc3)CC2)c1` was tested, and the inhibition [1] was 6.07%, the inhibition [2] was 3.45% and the inhibition [3] was 4.61%.
Work on `Cc1cc(N[C@@H](Cc2ccccc2)C(=O)NCc2cccc(F)c2)nc(NCCc2ccccc2)n1` yielded an inhibition [1] of 5.82%, an inhibition [2] of 4.21% and an inhibition [3] of 2.48%.
For `Cn1nccc1C(=O)NCCNCc1cccc(-c2cccc(-c3nc4cc(F)ccc4[nH]3)c2)c1`, the inhibition [1] was 3.43%, the inhibition [2] was 3.28% and the inhibition [3] was 1.11%.
Work on `CCn1c(-c2nonc2N)nc2c(-c3cccc(NC(=O)NC45CC6CC(CC(C6)C4)C5)c3)ncc(OCCCN)c21` yielded an inhibition [1] of 2.53%, an inhibition [2] of 1.83% and an inhibition [3] of 2.53%.
In the case of `CCN1C(c2ccc(Cl)cc2)C(CNCc2ccccc2O)CC1(C)CO` (configuration not stated), the inhibition [1] is reported as 8.9%, the inhibition [2] is reported as 7.62% and the inhibition [3] is reported as 4.57%.
